Source: the supplement of paper PMC4894684
Structures can show the parent of a compound that is named as a salt. ± gives the standard deviation of the averaged measurements.

System: Toxoplasma gondii RH (in HFF)
Assay: parasite growth relative to the screen mean (all compounds = 100%); higher = less inhibition of parasite growth
Conditions: 5 µM; 72 h; oxygen 21 %
In short: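 Confluent human foreskin fibroblasts in 96-well plates received library compounds by pin transfer at 5 µM final, taken from 10 mM DMSO stocks. Within 2 h the cells were infected with RH β-Gal–GFP Toxoplasma at MOI 1:5 and cultured 72 h at 21% O2. A CPRG β-Gal assay read against in-plate standard curves gave parasite number, and growth is stated relative to the screen mean, where all compounds = 100%, averaged across two screens.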

Structure (SMILES)	parasite growth
COc1ccccc1C1(O)CCN(CCCn2c3ccccc3c3ccccc32)CC1 [NNC 05-2090 hydrochloride]	< 0%
CC(C)n1nnc2cc(C(=O)O)ccc21	81.9 ± 22%
OC[C@H]1O[C@@H](n2cnc3c(NC4CCCC4)ncnc32)[C@H](O)[C@@H]1O [N6-Cyclopentyladenosine]	77.4 ± 7.7%
CC(=O)NCC(=O)N[C@H](CCC(=O)O)C(=O)O [N-Acetylglycyl-D-glutamic acid]	132 ± 22%
CC1(C)CCC(C)(C)c2cc(C3(c4ccc(C(=O)O)cc4)OCCO3)ccc21	115 ± 34%
O=C(Nc1ccccc1)c1cc([N+](=O)[O-])ccc1Cl	103 ± 18%
Cc1noc(NS(=O)(=O)c2ccc(N)cc2)c1C [Sulfisoxazole]	108 ± 1.1%
COC(=O)[C@@H]1CC2=CC(=O)CC[C@]2(C)[C@@]23O[C@@H]2C[C@@]2(C)[C@@H](CC[C@@]24CCC(=O)O4)[C@H]13 [Eplerenone]	132 ± 22%
CC(C)NCC(O)COc1cccc2[nH]ccc12 (stereo unspecified) [Pindolol]	148 ± 24%
CC1(CN2CCC(n3c(=O)[nH]c4ccccc43)CC2)OCc2ccccc2-n2cccc21 (stereo unspecified)	113 ± 47%
CC1=NN(c2ccccc2)C(=O)C1	133 ± 8.7%
CNC(=O)[C@@H](Cc1ccccc1)N(C)C(=O)[C@@H](Cc1ccc2ccccc2c1)N(C)C(=O)/C=C/CC(C)(C)N [Tabimorelin]	135 ± 20%
Nc1nccc(-c2ccc3noc(-c4ccc(Cl)cc4)c3c2)n1 [PIM 1 Inhibitor 2]	69.9 ± 15%
CC(C)NCC(O)COc1ccc(CCOCC2CC2)cc1 (stereo unspecified) [Betaxolol hydrochloride]	89.4 ± 13%
COc1cc(N)c(Cl)cc1C(=O)NC1CCN(CCCOc2ccc(F)cc2)CC1OC (stereo unspecified) [Cisapride]	20.8 ± 7.1%
Cn1cnnc1Sc1c([N+](=O)[O-])ncn1C	131 ± 11%
Nc1nc2ccc(Cl)cc2c2nc(-c3ccco3)nn12	131 ± 14%
OC(c1ccccc1)C1CCN(CCc2ccccc2)CC1 (stereo unspecified)	70.7 ± 12%
CC(C)NC[C@@H](O)COc1cccc2ccccc12 [(R)-(+)-Propranolol hydrochloride]	87.15 ± 0.86%
O=C1CCC(N2C(=O)c3ccccc3C2=O)C(=O)N1 (stereo unspecified) [Thalidomide]	151 ± 46%
O=C1NC(=O)c2cc(Nc3ccc(F)cc3)c(Nc3ccc(F)cc3)cc21	171 ± 51%
CC(Oc1ccc(O)cc1)(P(=O)(O)O)P(=O)(O)O	101 ± 21%
COCCOC(=O)C1=C(C)NC(C)=C(C(=O)OC(C)C)C1c1cccc([N+](=O)[O-])c1 (stereo unspecified) [Nimodipine]	117 ± 13%
Oc1ccc(-c2c(-c3ccccc3)nn3c(C(F)(F)F)cc(C(F)(F)F)nc23)cc1	170 ± 8.6%
Cc1ccc(NC(=O)C(C)C)cc1C1CCN(Cc2ccc(Oc3ccc(F)c(F)c3)cc2)CC1	< 0%
CCC(C)(C)C(=O)O[C@H]1C[C@@H](C)C=C2C=C[C@H](C)[C@H](CC[C@@H]3C[C@@H](O)CC(=O)O3)[C@H]21 [Simvastatin]	110 ± 18%

Structure (SMILES)	parasite growth
N[C@H]1CCN(O)C1=O	94.9 ± 34%
Nc1ccc(-c2nc3ccc(-c4nc5ccc(N)cc5[nH]4)cc3[nH]2)cc1	89.6 ± 5.3%
CC(CCc1ccc(O)cc1)NCCc1ccc(O)c(O)c1 (stereo unspecified) [Dobutamine hydrochloride]	176 ± 7.3%
COc1cc(NC(=O)c2ccccn2)ccc1Cl	91.2 ± 30%
CCCCCCCC/C=C\CCCCCCCC(=O)N[C@@H](CO)Cc1ccc(O)cc1	171 ± 11%
O=C(NCCCN1CCC2(CC1)OCc1ccccc12)[C@H]1CCCN1Cc1ccccc1	136.9 ± 0.99%
CC[C@@H]1Cn2c(c3nc(-c4ccccc4)nc-3n(C)c2=O)N1	96.8 ± 13%
O=C(O)c1ccc(-c2ccc3cc(O)c(C45CC6CC(CC(C6)C4)C5)cc3c2)cc1	146 ± 18%
CCOc1ccc(Nc2nc(-c3c(C)nc4ccccn34)cs2)cc1	127 ± 44%
CNc1cc(OC)c(C(=O)NC2CCN(Cc3ccccc3)C2C)cc1Cl (stereo unspecified) [Nemonapride]	95.4 ± 2.2%
CN(N=O)C(=O)N[C@@H](C=O)[C@@H](O)[C@H](O)[C@H](O)CO [Streptozocin]	137 ± 5.8%
O=C(Nc1ccccc1)N[C@@H]1C[C@@H](C(=O)O)Nc2cc(Cl)cc(Cl)c21	104 ± 3.9%
NCCCCCc1c[nH]cn1 [Impentamine dihydrobromide]	132 ± 7.9%
CN1CCN(C2=Cc3ccccc3Oc3ccc(Cl)cc32)CC1	31.7 ± 7.6%
Cc1ccc(Sc2cncc3sc(C(N)=O)cc23)cc1	148 ± 2.4%
Cc1nc2c(c(=O)[nH]1)CSCC2	122 ± 32%
CN1CCC[C@@H]1Cc1c[nH]c2ccc(CCS(=O)(=O)c3ccccc3)cc12 [Eletriptan hydrobromide]	126 ± 18%
CN(Cc1ccccc1)C(=O)[C@H](Cc1ccc2ccccc2c1)NC(=O)[C@@H]1CCCN1C(=O)Nc1ccccc1[N+](=O)[O-]	110 ± 9.9%
CC(=N)NCCCC[C@H](N)C(=O)O [L-NIL hydrochloride]	130 ± 15%
CCC(=O)OCN1C(=O)C=CC1=O	124 ± 12%
CCCCCCCCCCC[C@@H](C[C@@H]1OC(=O)[C@H]1CCCCCC)OC(=O)[C@H](CC(C)C)NC=O [Orlistat]	< 0%
N[C@@H](CSS(=O)(=O)O)C(=O)O [S-Sulfo-L-cysteine sodium salt]	101 ± 6.6%
C[C@@H]1C[C@H]2[C@@H]3CCC4=CC(=O)C=C[C@]4(C)[C@@]3(F)[C@@H](O)C[C@]2(C)[C@@]1(O)C(=O)CO [Dexamethasone]	141 ± 12%
Cc1ccc(NC(=O)c2cccc(N(C)C)c2)cc1NC(=O)c1ccc(O)cc1	141 ± 7.3%
CNCCC(Oc1ccccc1OC)c1ccccc1 (stereo unspecified) [Nisoxetine hydrochloride]	67 ± 20%
OCCNCCCOc1cccc(Cl)c1Cl [2,3-DCPE hydrochloride]	103 ± 8.3%

Structure (SMILES)	parasite growth
C=C1C(=O)O[C@@H]2/C=C(\C)CC/C=C(\C)CC[C@@H]12 [Costunolide]	30.7 ± 25%
O=C(Nc1ccc([N+](=O)[O-])cc1O)Nc1ccccc1Br	107 ± 21%
N#CC(=C(/N)Sc1ccccc1N)/C(C#N)=C(/N)Sc1ccccc1N	197 ± 14%
Cc1nn(-c2ccccc2)c(C)c1C=NN1CCN(Cc2ccccc2)CC1	141 ± 26%
CC#CCOC(=O)C1=CCCN(C)C1 [Arecaidine but-2-ynyl ester tosylate]	144 ± 12%
C[N+](C)(C)CCCCCNCC12CC3CC(CC(C3)C1)C2	120 ± 3.1%
Cc1ccc(C(=O)Cn2c3c(sc2=N)CCCC3)cc1 [Pifithrin- α hydrobromide]	130 ± 1.9%
COCCNC(=O)COc1ccc(OCCNC[C@H](O)COc2ccccc2)cc1 [ZD 7114 hydrochloride]	123 ± 7%
COc1cccc(OC)c1OCCNCC1COc2ccccc2O1 (stereo unspecified) [WB 4101 hydrochloride]	93.3 ± 33%
CC1(c2ccccc2)OC(C(=O)O)=CC1=O (stereo unspecified) [Acifran]	114 ± 2.4%
CNC(=O)[C@H]1O[C@@H](n2cnc3c(NCc4cccc(I)c4)ncnc32)[C@H](O)[C@@H]1O	117 ± 14%
CNC(=O)[C@H]1O[C@@H](n2cnc3c(NCc4cccc(I)c4)nc(Cl)nc32)[C@H](O)[C@@H]1O	120 ± 28%
c1ccc2oc(C3=NCCN3)cc2c1 [2-BFI hydrochloride]	109 ± 12%
CCN(CC)CCOC(=O)c1cc(Cl)c(N)cc1OC [SDZ 205-557 hydrochloride]	105 ± 6.7%
CC12CC3CC(C)(C1)CC(N)(C3)C2 [Memantine hydrochloride]	123 ± 4.8%
NS(=O)(=O)c1nn2cc(-c3ccccc3)nc2s1	108 ± 28%
O=C(O)c1cc(=O)c2ccccc2[nH]1 [Kynurenic acid]	123 ± 18%
COC(=O)C(Cc1ccc(OCCn2c(=O)sc3cc(C(=O)c4ccccc4)ccc32)cc1)C(=O)OC	120 ± 5.3%
CC1(C)C(=O)NC2=C1C(=O)C(=O)c1ccccc12	< 0%
CN(CCOc1ccc(-c2ccc3c(c2)OCO3)cc1C(C)(C)C)CC(=O)O	110 ± 38%
O=C(OCCN1CCOCC1)C1(c2ccccc2)CCCCC1 [PRE-084 hydrochloride]	99.6 ± 19%
COC(=O)c1c(-c2cc(OC)c(OC)c(OC)c2)c2ccnc(OCc3ncccn3)c2c(=O)n1Cc1ccnc(C)c1 [T 0156 hydrochloride]	89.9 ± 14%
Cc1ccc(C(=O)Nc2ccc(S(=O)(=O)O)c3cc(S(=O)(=O)O)cc(S(=O)(=O)O)c23)cc1NC(=O)c1cccc(NC(=O)Nc2cccc(C(=O)Nc3cc(C(=O)Nc4ccc(S(=O)(=O)O)c5cc(S(=O)(=O)O)cc(S(=O)(=O)O)c45)ccc3C)c2)c1 [Suramin hexasodium salt]	90 ± 22%
CCCC1O[C@@H]2C[C@H]3[C@@H]4CCC5=CC(=O)C=C[C@]5(C)[C@H]4[C@@H](O)C[C@]3(C)[C@]2(C(=O)CO)O1 (stereo partly specified) [Budesonide]	138 ± 12%
